# Target: AMP-activated protein kinase, AMPK (Homo sapiens) (UniProt P54646+O43741+P54619+Q9UGJ0+Q9Y478+Q13131+Q9UGI9)
# Test: AMP-dependent Kinase enzyme assay. An in vitro enzyme assay that detects ADP turnover that is directly proportional to AMPK activity. This uses naive AMPK that is activated during the assay with MK-8722
# Assay type: functional
# Design: scale not given: direction of the effect not stated beside the values
# Details: 30 µM
row,Structure (SMILES),Percent Effect [%]
1,O=C(Cc1cccnc1)N1CCCC(c2cc(C(F)(F)F)[nH]n2)C1 (stereo not drawn),2.17
2,Cc1cnn(CC2CCN(CC(O)Cn3cccn3)CC2)c1 (stereo not drawn),11.8
3,CC(=O)N[C@H]1CCO[C@@H](c2cccc(NC(=O)c3ccc(=O)[nH]n3)c2)C1,14.1
4,COCc1c(Cl)cccc1NC(=O)CNC(=O)C(C)(C)C,-4.63
5,CN(C)CCN(Cc1cccc(F)c1)C(=O)c1ccn(C)c(=O)c1,9.63
6,CN(CCCc1cnn(C)c1)Cc1cc2n(n1)CCNC2,-4.86
7,Cc1c(NC(=O)c2cnc[nH]2)cccc1C(=O)NC(C)(C)C,15
8,Cc1ccc(-c2cc(C(=O)N(C)Cc3noc4c3CCCC4)[nH]n2)o1,4.24
9,O=C(O)[C@H]1C[C@@H](C(=O)NCc2ccncc2)CN(Cc2ccccc2)C1,-3
10,O=C1NCCN(CC2CCCCC2)C1CC(=O)N1CCc2n[nH]cc2C1 (stereo not drawn),-8.97
11,O=C(NCc1ccc(OCC2CC2)nc1)C1COc2ccccc2O1 (stereo not drawn),-1.03
12,Cc1cc(C)c(C#N)c(NCCn2cnnc2C(C)C)n1,2.2
13,Cc1cc(NCCc2cnccn2)nc(-c2ccccc2O)n1,19.4
14,COc1ccc(C)nc1NC(=O)CCc1c(C)nn(C)c1C,-7.06
15,O=C(CCC1CCCN(C(=O)CCc2ccc(F)c(F)c2)C1)NC1CC1 (stereo not drawn),5.21
16,O=C(NCC[S+]([O-])c1ccccc1)c1ccc2[nH]c(=O)[nH]c2c1 (stereo not drawn),6.24
17,O=S(=O)(NCCCn1cccn1)c1ccc2c(c1)CCC2,12.2
18,Cc1nnc(CN(C)CC(=O)NCCc2ccc(F)cc2)n1C,5.73
